The text below walks through data of PubChem BioAssay.

“And” between values parts separate entries of the source, which are not always exact repeats. Identical values can stand only once. Records with an inconclusive call do not appear. For part of these data: Potency and affinity values are given separately. The source made the active and inactive calls.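 How the source made its calls, unless noted: active means at least 20% inhibition of 6-phosphogluconate dehydrogenase activity; inactive means the rest.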

Assay [1] has as its target 6-phosphogluconate dehydrogenase, decarboxylating (Homo sapiens) (UniProt P52209). Briefly: inhibition of human phosphogluconate dehydrogenase – biochemical, recombinant enzyme, NADPH absorbance, primary screen (AID 1159550). The note with it: recombinant 6PGD, NADPH absorbance 341 nm; at 10 µM; stronger effect = higher value.
In assay [2] the test system is Aerobactin synthetase IucA (Klebsiella pneumoniae hvKP1). Briefly: IucA enzyme inhibition, primary screen, biochemical, Spectrum library (AID 1346200; call rule not given here;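 further: 100% = wells without compound and 0% = wells lacking enzyme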). To be noted: malachite green pyrophosphate, A620, at 8 µM, stronger effect = lower value.
Assay [3] deals with Mitogen-activated protein kinase 7 (Homo sapiens) (UniProt Q13164). Briefly: Gal4-ERK5 driven luciferase induction – cell-based, HTS, primary screen (AID 1508626;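 active means luciferase signal above three times the same-plate solvent-only control wells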;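 further: luciferase driven by Gal4-ERK5 fusion binding five Gal4 sites before minimal TATA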). The note with it: HeLa Gal4-ERK5 transactivation, 18 h, at 5 µM, stronger effect = higher value.
Assay [4] is described as follows: blockers of polyQ-driven CASP3 activation – cell-based (AID 1583). The note with it: polyglutamine-induced caspase-3 activation, cell assay; stronger effect = higher value;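 tested at 10 µM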.
Assay [5] can be described thus: yeast 75Q aggregation reduction – 75Q-TubU reporter (AID 1593). The note with it: Yeast 75Q polyglutamine aggregation reporter.
Assay [6] is described as follows: restoration of touch response, mutant HTT neurons – whole organism, C. elegans mechanosensory neurons, N-terminal huntingtin (AID 1599). The note with it: C. elegans polyQ-huntingtin mechanosensory neurons, stronger effect = higher value.
The nature of assay [7]: blockers of cytochrome c efflux from mitochondria – biochemical, purified mitochondria (AID 1603).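 Further: mouse liver mitochondria challenged with calcium chloride; signal normalized to the plate average as 100%.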 To be noted: stronger effect = lower value.
Assay [8] can be described thus: polyglutamine aggregate formation blockers (AID 1604). The note with it: polyglutamine-induced protein aggregation inhibition assay; stronger effect = higher value; tested at 2.5 µM.
Assay [9] is described as follows: glutamate transport activators, MN-1 cells, MN-1 cell line (AID 1612).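 Further: tested at 1 µM final; 0% = mean of DMSO vehicle wells on each plate; positive means more glutamate uptake than control and negative means less.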 To be noted: MN-1 motor neuron cells, stronger effect = higher value.
The nature of assay [10]: GFP-Q80 aggregate reduction, neuronal-like cells, cell-based, NGF-treated PC12, GFPQ80 (AID 1614).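 Further: lower means fewer inclusions and 0 means no inclusions at all.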 The note with it: PC12 NGF-treated GFP-polyQ80 inclusion reduction.
Assay [11] is described as follows: 75Q-TubH aggregate inhibition, S. cerevisiae, yeast (AID 1616). The note with it: S. cerevisiae 75Q-TubH polyglutamine aggregation suppression; stronger effect = higher value.
Assay [12] in a line: P. berghei load reduction in hepatocytes – cell-based, HepG2, luciferase luminescence, HepG2 viability, primary screen (AID 624349; in the data active means parasite load remaining mostly below about 12%, no sharp cut-off; inactive means mostly above about 10%;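 further: 100% = mean of DMSO negative control wells on the same plate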). The note with it: P. berghei liver stage in HepG2, luciferase luminescence, concentration not given here; parasite load remaining: stronger effect = lower value; viability: measured here: HepG2 viability without parasites.
The nature of assay [13]: viability loss with induced miR-34 in A549 – imaging, A549 dox-inducible miR-34, nuclei and caspase counts, primary screen (AID 1347080;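 active means compounds whose cell count with miR-34 switched on is under 0.7 times the count with it off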). To be noted: A549 miR-34 inducible, Hoechst nuclei count, 48 h.
Assay [14] can be described thus: MELAS cybrid and Rieske KO viability enhancers – cell-based, MELAS cybrids, Rieske KO mouse fibroblasts, CellTiter-Glo, primary screen (AID 1508586;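 active means mean z-score across replicates of 1.96 or higher in either the MELAS or the Rieske mutant cell line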;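 further: z relative to plate mean and SD of compound and empty wells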). To be noted: low glucose. On the technique in general: In ATP-based viability assays light output follows the ATP content of the culture.
Assay [15] in a line: viability loss in pontine glioma line – cell-based, SU-DIPG-XIII, MIPE4.0, CellTiter-Glo, qHTS, dose response (AID 1347061; cut-off not given, nearly all actives have AC50 up to about 37 µM;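 further: cells exposed to compound for 48 hours before readout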). The note with it: CellTiter-Glo ATP luminescence.
Assay [16] can be described thus: viability loss in pontine glioma line – cell-based, SU-DIPG-IV, MIPE4.0, CellTiter-Glo, qHTS, dose response (AID 1347063; cut-off not given, nearly all actives have AC50 up to about 30 µM;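 further: compound exposure lasted 48 hours before the viability readout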). To be noted: CellTiter-Glo ATP luminescence.
Assay [17] is described as follows: growth inhibition of DIPG cells – cell-based, MIPE4.0 library, CellTiter-Glo luminescence, qHTS (AID 1347066; cut-off not given, nearly all actives have AC50 up to about 30 µM;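 further: cells exposed to compound for 48 hours before readout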). To be noted: SU-DIPG-VI viability, CellTiter-Glo ATP luminescence.
Assay [18] deals with NAD(+) hydrolase SARM1 (Homo sapiens) (UniProt Q6SZW1). The experiment in a line: blocking NAD cleavage by SARM1 SAM-TIR – cell lysate, NAD-Glo luminescence (AID 1508614;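 active means compound whose remaining NAD level is above about 45 nM, limit read from the data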). To be noted: SAM-TIR HEK293T lysate NADase, at 1 µM, stronger effect = higher value.
Assay [19] can be described thus: galactose survival enhancers in mitochondrial complex I cybrids – cell-based, galactose medium, ATP luminescence, primary screen (AID 1645843;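 active means z-score of at least 1.8 in each of two replicates, scored against plate mean and spread of sample wells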;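 further: positive z means more ATP and so rescue of galactose-driven cybrid death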). The note with it: complex I mutant cybrid cells, 72 h, stronger effect = higher value.
Setting [20] is: measured here: relative caspase fold change +Dox/-Dox.
Setting [21] is: measured here: total cells with miR-34 induction, stronger effect = lower value.
The mark [22] stands for this setting: measured here: total cells without miR-34 induction.
Setting [23] is: MELAS cybrid survival, CellTiter-Glo 48 h, stronger effect = higher value.
Where [24] appears, read: Rieske KO mouse fibroblast survival, CellTiter-Glo 72 h.

Mitogen-activated protein kinase 7 (Homo sapiens), sequence (Q13164 whole entry, looked up, the tested form may be a part): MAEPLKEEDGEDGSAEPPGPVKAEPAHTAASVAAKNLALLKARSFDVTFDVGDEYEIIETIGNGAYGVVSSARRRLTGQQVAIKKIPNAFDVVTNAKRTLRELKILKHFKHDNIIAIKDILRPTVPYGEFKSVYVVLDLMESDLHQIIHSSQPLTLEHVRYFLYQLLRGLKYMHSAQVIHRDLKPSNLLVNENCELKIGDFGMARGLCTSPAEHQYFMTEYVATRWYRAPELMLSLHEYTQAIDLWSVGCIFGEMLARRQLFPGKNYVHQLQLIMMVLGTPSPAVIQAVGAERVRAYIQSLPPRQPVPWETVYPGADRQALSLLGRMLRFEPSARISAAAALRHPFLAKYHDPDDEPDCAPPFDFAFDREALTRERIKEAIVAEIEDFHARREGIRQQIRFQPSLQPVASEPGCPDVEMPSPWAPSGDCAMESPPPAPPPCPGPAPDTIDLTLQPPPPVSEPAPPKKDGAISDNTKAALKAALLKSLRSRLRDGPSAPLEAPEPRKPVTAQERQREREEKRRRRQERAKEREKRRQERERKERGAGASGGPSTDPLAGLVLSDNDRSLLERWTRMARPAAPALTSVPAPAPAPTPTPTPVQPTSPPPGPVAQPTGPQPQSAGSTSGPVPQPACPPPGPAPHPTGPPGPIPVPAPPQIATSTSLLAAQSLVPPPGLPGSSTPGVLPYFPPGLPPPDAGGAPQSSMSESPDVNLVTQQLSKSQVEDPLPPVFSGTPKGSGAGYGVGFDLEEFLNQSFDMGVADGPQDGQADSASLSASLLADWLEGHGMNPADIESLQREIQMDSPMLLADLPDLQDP
6-phosphogluconate dehydrogenase, decarboxylating (Homo sapiens), sequence (P52209 whole entry, looked up): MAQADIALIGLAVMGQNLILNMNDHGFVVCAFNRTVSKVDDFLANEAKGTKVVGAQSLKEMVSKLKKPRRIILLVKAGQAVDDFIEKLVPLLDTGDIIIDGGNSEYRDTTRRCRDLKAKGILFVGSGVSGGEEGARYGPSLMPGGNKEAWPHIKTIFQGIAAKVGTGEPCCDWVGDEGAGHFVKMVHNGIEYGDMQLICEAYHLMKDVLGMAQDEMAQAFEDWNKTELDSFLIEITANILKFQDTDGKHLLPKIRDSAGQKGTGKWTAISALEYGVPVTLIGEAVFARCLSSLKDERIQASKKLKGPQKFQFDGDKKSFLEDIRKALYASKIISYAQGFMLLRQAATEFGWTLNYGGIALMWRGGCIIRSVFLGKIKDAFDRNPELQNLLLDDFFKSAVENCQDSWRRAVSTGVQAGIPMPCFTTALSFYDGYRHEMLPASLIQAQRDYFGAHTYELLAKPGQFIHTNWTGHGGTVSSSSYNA
NAD(+) hydrolase SARM1 (Homo sapiens), sequence (Q6SZW1 whole entry, looked up): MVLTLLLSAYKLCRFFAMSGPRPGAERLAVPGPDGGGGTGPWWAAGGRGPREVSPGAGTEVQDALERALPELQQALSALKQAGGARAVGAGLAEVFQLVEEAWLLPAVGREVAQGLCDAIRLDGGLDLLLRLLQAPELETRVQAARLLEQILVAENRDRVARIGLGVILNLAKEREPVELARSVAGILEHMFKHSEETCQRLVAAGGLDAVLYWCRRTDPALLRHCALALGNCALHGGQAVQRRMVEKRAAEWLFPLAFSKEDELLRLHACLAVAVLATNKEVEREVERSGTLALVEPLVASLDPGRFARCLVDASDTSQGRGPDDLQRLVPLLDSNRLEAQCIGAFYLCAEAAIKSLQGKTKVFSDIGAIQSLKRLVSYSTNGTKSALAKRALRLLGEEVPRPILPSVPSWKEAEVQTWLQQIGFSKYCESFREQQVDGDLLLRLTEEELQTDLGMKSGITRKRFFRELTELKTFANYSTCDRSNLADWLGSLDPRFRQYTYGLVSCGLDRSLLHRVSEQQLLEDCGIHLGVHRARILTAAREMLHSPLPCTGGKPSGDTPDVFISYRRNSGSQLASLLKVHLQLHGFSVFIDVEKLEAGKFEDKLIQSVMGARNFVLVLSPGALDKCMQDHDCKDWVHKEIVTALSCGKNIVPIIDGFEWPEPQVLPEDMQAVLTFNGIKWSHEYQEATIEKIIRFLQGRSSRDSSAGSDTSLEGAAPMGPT

In general, inhibition refers to the drop in the measured response relative to a control, in per cent. In the case of `CC(=O)O[C@@H]1CC2C(C)(C)[C@H](O)C=C[C@]2(C)C2CC[C@]3(C)C(=CC(=O)O[C@H]3c3ccoc3)[C@@]21C` (some centres not stated), the inhibition in assay [1] is -4.71% (inactive). Moreover, in assay [2], the activity remaining was 105% (inactive). Further, the luciferase signal in assay [3] is 120 AU (inactive).
For `CSc1nc(NC(C)C)nc(NC(C)C)n1`, in that order: -9.01% (inactive), 98.6% (inactive) and 60 AU (inactive).
A word on the viability: it is a read-out of living cells in per cent, often relative to untreated cells. Consider `CCCC(C)C1(CC)C(=O)NC(=O)NC1=O` (configuration not stated), for which the inhibition in assay [4] was 8.8%; in assay [1], -1.31% (inactive). In assay [5], the score is 1.08. The molecule further returned a rescue above control in assay [6] of -0.14. For the same molecule, in assay [7], the cytochrome c release ratio worked out at 0.79. The inhibition of aggregation in [8] was -14.3%. Moreover, the glutamate uptake change in assay [9] stood at 8.51%. The inclusion score in assay [10] was found to be 2. For the same molecule, the aggregation suppression score in [11] is 0.96. The parasite load remaining in assay [12] is 22.1% (inactive). In addition, the viability in [12] amounted to 103%. Moreover, the activity remaining in [2] is 95.4% (inactive). Besides, the fold change is 0.918 (inactive) in assay [13] (stronger effect = lower value) and 2.52 in [13] (setting [20]). In addition, the results for the cell count in assay [13] (setting [21]) and in assay [13] (setting [22]) were 11200 and 12200, respectively. The figures for the z-score in assay [14] (setting [23]) and in assay [14] (setting [24]) were 0.13 (inactive) and -0.121, respectively. Also, the luciferase signal in assay [3] was 60 AU (inactive).
With `CCC(C)C(=O)O[C@@H]1C[C@@]2(C)[C@H](c3ccoc3)OC(=O)CC23OC2(C)O[C@]14[C@]1(C)[C@@H](CC(=O)OC)C5(C)CC1(O)[C@](O)(C5OC(=O)C1(C)OC1C)[C@@H](OC(C)=O)[C@]34O2` (some centres not stated), the inhibition in [1] was -16.5% (inactive). In assay [2], the activity remaining was 103% (inactive). The luciferase signal in [3] is 12 AU (inactive).
As usually defined, the AC50 is the concentration at which the activity in the assay is half-maximal. `N#C[C@H](O[C@@H]1O[C@H](CO[C@@H]2O[C@H](CO)[C@@H](O)[C@H](O)[C@H]2O)[C@@H](O)[C@H](O)[C@H]1O)c1ccccc1`: the inhibition in assay [1] was -14.3% (inactive). In addition, the values for the AC50 in assay [15], in [16] and in assay [17] were 23.5 µM (active), 8.33 µM (active) and 20.9 µM (active), respectively. In addition, in assay [3], the luciferase signal was 56 AU (inactive).
As to `CC(C)(C)C(=O)C(Oc1ccc(Cl)cc1)n1cncn1` (configuration not stated), the inhibition in assay [1] was 12.8% (inactive). For the same molecule, the activity remaining in assay [2] was 127% (inactive). In addition, the luciferase signal in assay [3] was 44 AU (inactive).
As for `COc1ccc([C@H]2Oc3c(I)c(OC)cc(OC)c3C[C@@H]2O)cc1OC`, in assay [1], the inhibition was 14.5% (inactive). Further, in assay [2], the activity remaining was 103% (inactive). Besides, the luciferase signal in assay [3] is 44 AU (inactive).
`CCCCCC[C@H]1C(=O)O[C@H](C)[C@H](NC(=O)c2cccc(NC=O)c2O)C(=O)O[C@@H](C)[C@@H]1OC(=O)CC(C)C`: in assay [1], the inhibition is 3.85% (inactive). For the same molecule, the concentration at half-maximal activity (AC50) in assay [17] is 1.32 µM (active).
In the case of `NNCc1ccccc1`, in assay [12], the parasite load remaining was 106% (inactive) and the viability amounted to 91.4%. In addition, the inhibition in assay [1] was 9.93% (inactive). Moreover, the activity remaining in [2] is 105% (inactive).
For `C#C[C@]1(O)CC[C@H]2[C@@H]3CCC4=CC(=O)CC[C@]4(C)[C@H]3CC[C@@]21C`, the parasite load remaining in [12] is 27.4% (inactive) and 14.2% (inactive). Further, the viability in assay [12] is 48.6% and 66.5%. Besides, in [1], the inhibition is 7.17% (inactive). Also, the fold change in assay [13] (stronger effect = lower value) is 0.927 (inactive) and 0.887 (inactive); in [13] (setting [20]), 1.32 and 1.63. In addition, the cell count in assay [13] (setting [21]) is 8580 and 9180; in [13] (setting [22]), 9250 and 10300. Further, the z-score in assay [14] (setting [23]) is -0.171 (inactive) and 0.217 (inactive); in [14] (setting [24]), -0.0237 and 0.861; in assay [19], 0.355 (inactive). The remaining NAD in [18] is 10 nM (inactive). In assay [3], the luciferase signal is 68 AU (inactive).
In the case of `CCC(C)[C@H]1O[C@]2(C=C[C@@H]1C)C[C@@H]1C[C@@H](C/C=C(\C)[C@@H](OC3C[C@H](OC)C(O[C@H]4C[C@H](OC)[C@@H](O)[C@H](C)O4)[C@H](C)O3)[C@@H](C)/C=C/C=C3\CO[C@@H]4[C@H](O)C(C)=C[C@@H](C(=O)O1)[C@]34O)O2` (some centres not stated), the results for the inhibition in assay [4] and in [1] were -42.7% and -3.19% (inactive), respectively. Besides, the score in assay [5] turned out to be 1.47. In [6], this molecule registered a rescue above control of 0. Moreover, the cytochrome c release ratio in assay [7] stood at 4.06. In addition, the inhibition of aggregation in assay [8] was found to be 43.1%. Further, in [9], the glutamate uptake change was -28.6%. This molecule also yielded an aggregation suppression score in assay [11] of 1.02. The parasite load remaining in assay [12] was 83.1% (inactive) and 34.5% (inactive). Besides, the viability in [12] was 68% and 87%. In addition, the activity remaining in assay [2] is 106% (inactive). For the same molecule, the fold change was 1.11 (inactive) in [13] (stronger effect = lower value) and 1.23 in assay [13] (setting [20]). Moreover, the cell count in assay [13] (setting [21]) turned out to be 3700; in assay [13] (setting [22]), 3330.
